Measurements: PubChem BioAssay (EPA / NIEHS)
Records with an inconclusive call do not appear. Active and inactive are the calls of the source. Rule for the calls: active = hit-call score of the fitted dose curve at least 0.9, where 1 is the maximum; inconclusive = response in the unintended direction; inactive = score below 0.9.

target: Cellular tumor antigen p53 (Homo sapiens) (UniProt P04637); experiment: TOX21_p53_BLA_p5_ratio: Tox21 HCT-116 p53 Agonism Beta-lactamase Assay, Ratio, Phase 5 (AID 2283599)
In short: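 Beta-lactamase reporter ratio (blue 460 nm over green 530 nm, 405 nm excitation) after 2 h CCF4-AM loading, in HCT-116 cells exposed 16 h at 37 C to compounds pinned at 217-fold dilution. Increases relative to DMSO baseline scored.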

Sequence of Cellular tumor antigen p53 (Homo sapiens) (P04637 whole entry, looked up): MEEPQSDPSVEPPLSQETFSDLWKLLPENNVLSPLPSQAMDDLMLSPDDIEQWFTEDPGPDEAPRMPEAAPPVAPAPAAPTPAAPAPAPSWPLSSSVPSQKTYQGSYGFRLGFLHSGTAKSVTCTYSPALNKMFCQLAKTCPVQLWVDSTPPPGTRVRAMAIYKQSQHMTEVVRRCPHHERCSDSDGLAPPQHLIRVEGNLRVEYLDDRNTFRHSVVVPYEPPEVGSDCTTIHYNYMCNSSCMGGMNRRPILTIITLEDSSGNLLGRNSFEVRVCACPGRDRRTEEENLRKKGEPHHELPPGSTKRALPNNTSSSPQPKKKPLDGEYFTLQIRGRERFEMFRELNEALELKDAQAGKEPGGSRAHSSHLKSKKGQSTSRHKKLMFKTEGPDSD

Row | SMILES | outcome
1 | [K+] | inactive
2 | O=C(O)CNC(=O)c1ccc(CO)o1 | inactive
3 | Nc1ccc(S(=O)(=O)NC(=O)c2ccccc2)cc1 | inactive
4 | CN1CCC[C@@H]1Cc1c[nH]c2ccc(CCS(=O)(=O)c3ccccc3)cc12 | inactive
5 | Cc1cccc(C)c1NC(=O)CN1CCCC1 | inactive
6 | Nc1ccc(S(=O)(=O)Nc2ccccc2)cc1 | inactive
7 | CC(C)CCOC(=O)C=Cc1ccccc1 | inactive

test system: not listed separately; experiment: TOX21_p53_BLA_p5_viability: Viability Assessment in the Tox21 HCT-116 p53 Agonism Beta-lactamase Assay, Phase 5 (AID 2283600)
In short: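 Luciferase-coupled ATP quantitation of cells treated for 16 h (37C, 5% CO2) with test chemicals delivered in DMSO via a 217-fold dilution; 4000 cells/well; reagent incubated 30 min at room temperature before luminescence reading.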

Row | SMILES | outcome
8 | Cc1ccc(CO)cc1 | inactive
9 | CC(C)N(C)C | inactive
10 | CCCCc1cc2ccccc2c(OCCN(C)C)n1 | inactive
11 | Cc1ccccc1N=Nc1ccc(N=Nc2c(O)ccc3ccccc23)c(C)c1 | inactive
12 | Cc1cc(N)no1 | inactive
13 | CCN(CC)CCn1c(=O)c(Cc2ccc(OC)cc2)nc2ccccc21 | inactive
14 | CCO/C([O-])=N/c1c[n+](N2CCOCC2)no1 | inactive
15 | c1ccc2c(CCC3CCNCC3)c[nH]c2c1 | inactive
16 | Cn1nnnc1SCC1=C(C(=O)O)N2C(=O)[C@@H](NC(=O)[C@H](OC=O)c3ccccc3)[C@H]2SC1 | inactive
17 | CNCCC(Oc1ccccc1OC)c1ccccc1 (stereo unspecified) | inactive
18 | CC(C)NCC(O)COc1ccc(CCOCC2CC2)cc1 (stereo unspecified) | inactive
19 | Clc1ccc2nsnc2c1NC1=NCCN1 | inactive
20 | O=Nc1ccc(NO)cc1 | inactive
21 | Cc1cccc(C)c1NC(=O)CN1CCCCCC1 | inactive
22 | CCCCCC[C@@H](O)C/C=C\CCCCCCCC(=O)OC | inactive
23 | C=CC(C)(O)CCCC(C)CCCC(C)CCCC(C)C (stereo unspecified) | inactive
24 | CO[C@@]1(NC(=O)CSC[C@@H](N)C(=O)O)C(=O)N2C(C(=O)O)=C(CSc3nnnn3C)CS[C@@H]21 | inactive
25 | Nc1ccccc1S(=O)(=O)O | inactive
26 | Cc1ccnc(NS(=O)(=O)c2ccc(N)cc2)n1 | inactive
27 | NC(=O)[C@@H]1C[C@]2(NC(=O)NC2=O)c2cc(F)ccc2O1 | inactive
28 | Cc1ccc(C)cc1 | inactive
29 | Cc1ccc(C)c(N)c1 | inactive
30 | CC(C)CCOC(=O)C=Cc1ccccc1 | inactive

target: Cellular tumor antigen p53 (Homo sapiens) (UniProt P04637); experiment: TOX21_p53_BLA_p4_ratio: Tox21 HCT-116 p53 Agonism Beta-lactamase Assay, Ratio, Phase 4 (AID 2283601)
In short: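 Signal is the blue/green (460nm/530nm) ratio of cleaved versus uncleaved CCF4-AM substrate, read after 2 h substrate loading. Cells were HCT116 carrying the p53-responsive beta-lactamase reporter, dosed 16 h at 37C, 5% CO2; CellTiter-Glo measured in parallel.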

Row | SMILES | outcome
31 | Cc1ccc(CO)cc1 | inactive
32 | CC(CN1c2ccccc2Sc2ccc(S(=O)(=O)N(C)C)cc21)N(C)C (stereo unspecified) | inactive
33 | CCCCc1cc2ccccc2c(OCCN(C)C)n1 | inactive
34 | Cc1cc(N)no1 | inactive
35 | Nc1ccc([N+](=O)[O-])c(N)c1 | inactive
36 | CCO/C([O-])=N/c1c[n+](N2CCOCC2)no1 | inactive
37 | c1ccc2c(CCC3CCNCC3)c[nH]c2c1 | inactive
38 | CN[C@H]1CCc2cc(OC)c(OC)c(OC)c2-c2ccc(OC)c(=O)cc21 | inactive
39 | CO[C@H]1/C=C/O[C@@]2(C)Oc3c(C)c(O)c4c(O)c(c5c(nc6cc(C)ccn65)c4c3C2=O)NC(=O)/C(C)=C\C=C\[C@H](C)[C@H](O)[C@@H](C)[C@@H](O)[C@@H](C)[C@H](OC(C)=O)[C@@H]1C | inactive
40 | CNCCC(Oc1ccccc1OC)c1ccccc1 (stereo unspecified) | inactive
41 | CC(C)NCC(O)COc1ccc(CCOCC2CC2)cc1 (stereo unspecified) | inactive
42 | Clc1ccc2nsnc2c1NC1=NCCN1 | inactive
43 | Cc1ccc2ccccc2c1[N+](=O)[O-] | inactive
44 | O=Nc1ccc(NO)cc1 | inactive
45 | Cc1cccc(C)c1NC(=O)CN1CCCCCC1 | inactive
46 | CCCCCCCCCCCCOCCCN | inactive
47 | Nc1ccccc1S(=O)(=O)O | inactive
48 | c1cnc2cc3c(cc2n1)[C@@H]1CNC[C@H]3C1 | inactive
49 | Cc1ccnc(NS(=O)(=O)c2ccc(N)cc2)n1 | inactive
50 | [K+] | inactive
51 | O=C(O)CNC(=O)c1ccc(CO)o1 | inactive
52 | Nc1ccc(S(=O)(=O)NC(=O)c2ccccc2)cc1 | inactive
53 | FC(F)(F)c1ccccc1Cl | inactive
54 | Cc1ccc(C)c(N)c1 | inactive
55 | Cc1cccc(C)c1NC(=O)CN1CCCC1 | inactive
56 | Nc1ccc(S(=O)(=O)Nc2ccccc2)cc1 | inactive
